# PubChem BioAssay (NCATS)
# Results filed as inconclusive are left out. Where a call stands in place of a potency, no number is given. Values without a mark were called inactive. Active and inactive are the calls of the source. Calls follow the shape of the dose curve; as a rule, active = well fitted curve in the direction sought with a large enough effect; inconclusive = small, poorly fitted or top-dose-only effect, or another doubt; inactive = no such curve, though single readings can be large; an effect the other way counts as inactive or inconclusive.
# Columns and labels:
# MCC-26 = assay: qHTS assay to identify novel small-molecules to repurpose for Merkel cell carcinoma treatment (AID 1296009); details: MCC and control cell lines, CellTiter-Glo viability, 72 h; series mostly up to 46 µM; also: nearly all actives have a fitted effect of over 60% in size
# Outline: (§1)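 Luminescence from CellTiter-Glo, read 10 min after addition at room temperature, reported viability following a 72 hr, 37 degree celsius treatment with NPC or MIPE compounds in titration; values normalized to plate controls.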
# MKL-2 = assay: as above; details: MCC and control cell lines, CellTiter-Glo viability, 72 h; series mostly up to 46 µM
# Outline: as §1
# WaGa = assay: as above; details: MCC and control cell lines, CellTiter-Glo viability, 72 h; series mostly up to 46 µM
# Outline: as §1
# C33A = assay: Primary qHTS to identify gynecologic anti-cancer compounds using libraries of approved drugs and bioactive compounds (AID 1345084); details: Gynecologic cancer cell panel viability, ATPlite luminescence, 48 h; series mostly up to 57.5 µM; also: nearly all actives have a fitted effect of over 55% in size
# Outline: (§2)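 In this quantitative HTS, cell killing is estimated from loss of ATP-dependent luciferase light. Cells see five compound concentrations over a 48 h exposure.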
# CAOV3 = assay: as above; details: Gynecologic cancer cell panel viability, ATPlite luminescence, 48 h; series mostly up to 57.5 µM
# Outline: as §2
# CASKI = assay: as above; details: Gynecologic cancer cell panel viability, ATPlite luminescence, 48 h; series mostly up to 57.5 µM
# Outline: as §2
# Es-2 = assay: as above; details: Gynecologic cancer cell panel viability, ATPlite luminescence, 48 h; series mostly up to 57.5 µM
# Outline: as §2
# Hek293T = assay: as above; details: Gynecologic cancer cell panel viability, ATPlite luminescence, 48 h, control line for the selectivity index; series mostly up to 57.5 µM
# Outline: as §2
# JEG-3 = assay: as above; details: Gynecologic cancer cell panel viability, ATPlite luminescence, 48 h; series mostly up to 57.5 µM
# Outline: as §2
# OV90 = assay: as above; details: Gynecologic cancer cell panel viability, ATPlite luminescence, 48 h; series mostly up to 57.5 µM
# Outline: as §2
# PA-1 = assay: as above; details: Gynecologic cancer cell panel viability, ATPlite luminescence, 48 h; series mostly up to 57.5 µM
# Outline: as §2
# SKOV3 = assay: as above; details: Gynecologic cancer cell panel viability, ATPlite luminescence, 48 h; series mostly up to 57.5 µM
# Outline: as §2
# Tov-21-G = assay: as above; details: Gynecologic cancer cell panel viability, ATPlite luminescence, 48 h; series mostly up to 57.5 µM
# Outline: as §2
# Tov112D = assay: as above; details: Gynecologic cancer cell panel viability, ATPlite luminescence, 48 h; series mostly up to 57.5 µM
# Outline: as §2
# [1] = Drug repurposing screens with cells derived from glioblastoma tumor samples (AID 1345199); details: GBM patient neurospheres viability, ATP luminescence, 48 h; also: nearly all actives have a fitted effect of over 40% in size
# Outline: (§3)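 Primary testing used CD133+ neurospheres from four GBM patients, seven concentrations, 48 h exposure and ATP-based viability; confirmation added three slower-growing patient lines.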
# astro = assay: as above; details: viability, ATP luminescence, 48 h; series mostly up to 45.9 µM
# Outline: as §3
# UISO = assay: qHTS assay to identify novel small-molecules to repurpose for Merkel cell carcinoma treatment (AID 1296009); details: MCC and control cell lines, CellTiter-Glo viability, 72 h; series mostly up to 46 µM; also: nearly all actives have a fitted effect of over 60% in size
# Outline: as §1
# HeLa = assay: Primary qHTS to identify gynecologic anti-cancer compounds using libraries of approved drugs and bioactive compounds (AID 1345084); details: Gynecologic cancer cell panel viability, ATPlite luminescence, 48 h; series mostly up to 57.5 µM; also: nearly all actives have a fitted effect of over 55% in size
# Outline: as §2
# [2] = at 45.9 µM (top of the series), tumour line B
# [3] = at 46.1 µM (top of the series), tumour line C
# [4] = at 20 µM (top of the series), tumour line C
# Potency is read from the fitted curve at half-maximal effect.
compound,measurement,setting,value
Nc1c2c(nc3ccccc13)CCCC2O (centres undefined),Potency,MCC-26,inactive
same,Potency,MKL-2,inactive
same,Potency,WaGa,inactive
same,Potency,C33A,inactive
same,Potency,CAOV3,inactive
same,Potency,CASKI,inactive
same,Potency,Es-2,inactive
same,Potency,Hek293T,inactive
same,Potency,JEG-3,inactive
same,Potency,OV90,inactive
same,Potency,PA-1,inactive
same,Potency,SKOV3,inactive
same,Potency,Tov-21-G,inactive
same,Potency,Tov112D,inactive
same,"activity, negative = cell killing",[1]; [2],4.45%
same,"activity, negative = cell killing","[1]; at 45.9 µM (top of the series), tumour line D",4.03%
same,"activity, negative = cell killing",[1]; [3],-7.2%
same,Potency,astro,inactive
Cc1nc2ccccn2c(=O)c1CCN1CCC(C(=O)c2ccc(F)cc2)CC1,Potency,MCC-26,inactive
same,Potency,MKL-2,inactive
same,Potency,UISO,inactive
same,Potency,C33A,inactive
same,Potency,CAOV3,inactive
same,Potency,CASKI,inactive
same,Potency,Es-2,inactive
same,Potency,Hek293T,inactive
same,Potency,JEG-3,inactive
same,Potency,OV90,inactive
same,Potency,PA-1,inactive
same,Potency,Tov-21-G,inactive
same,Potency,Tov112D,inactive
same,"activity, negative = cell killing",[1]; [2],-22.2%
same,Potency,[1]; tumour line A,6.31 µM (active)
same,Potency,astro,inactive
CCn1nc(C(=O)O)c(=O)c2cc3c(cc21)OCO3,Potency,MCC-26,inactive
same,Potency,MKL-2,inactive
same,Potency,UISO,inactive
same,Potency,WaGa,inactive
same,Potency,C33A,inactive
same,Potency,CAOV3,inactive
same,Potency,CASKI,inactive
same,Potency,Es-2,inactive
same,Potency,Hek293T,inactive
same,Potency,JEG-3,inactive
same,Potency,OV90,inactive
same,Potency,PA-1,inactive
same,Potency,Tov-21-G,inactive
same,Potency,Tov112D,inactive
same,"activity, negative = cell killing",[1]; [4],-1.32%
same,"activity, negative = cell killing","[1]; at 21.2 µM (top of the series), tumour line B",-10.1%
same,"activity, negative = cell killing","[1]; at 21.2 µM (top of the series), tumour line D",-5.8%
same,"activity, negative = cell killing","[1]; at 21.3 µM (top of the series), tumour line A",-22.7%
COCCOC(=O)C1=C(C)NC(C)=C(C(=O)OC(C)C)C1c1cccc([N+](=O)[O-])c1 (centres undefined),Potency,MCC-26,inactive
same,Potency,WaGa,26.6 µM (active)
same,Potency,C33A,inactive
same,Potency,CAOV3,inactive
same,Potency,CASKI,inactive
same,Potency,Es-2,inactive
same,Potency,HeLa,inactive
same,Potency,Hek293T,inactive
same,Potency,JEG-3,inactive
same,Potency,OV90,inactive
same,Potency,PA-1,inactive
same,Potency,SKOV3,inactive
same,Potency,Tov-21-G,inactive
same,Potency,Tov112D,inactive
same,"activity, negative = cell killing",[1]; [2],-4.05%
same,"activity, negative = cell killing",[1]; [3],-1.16%
same,Potency,[1]; tumour line A,14.1 µM (active)
same,Potency,astro,inactive
COC(=O)[C@H]1[C@H]2C[C@@H]3c4[nH]c5cc(OC)ccc5c4CCN3C[C@H]2C[C@@H](OC(=O)c2cc(OC)c(OC)c(OC)c2)[C@@H]1OC,Potency,C33A,inactive
same,Potency,CAOV3,inactive
same,Potency,CASKI,inactive
same,Potency,Es-2,inactive
same,Potency,Hek293T,inactive
same,Potency,JEG-3,inactive
same,Potency,OV90,inactive
same,Potency,PA-1,inactive
same,Potency,SKOV3,inactive
same,Potency,Tov-21-G,inactive
same,Potency,Tov112D,inactive
same,"activity, negative = cell killing",[1]; [2],-27.8%
same,Potency,[1]; tumour line A,5.01 µM (active)
same,Potency,astro,inactive
OCCN1CCN(CC/C=C2/c3ccccc3Sc3ccc(C(F)(F)F)cc32)CC1,Potency,MCC-26,inactive
same,Potency,C33A,inactive
same,Potency,CASKI,inactive
same,Potency,JEG-3,inactive
same,Potency,OV90,10 µM (active)
same,Potency,Tov-21-G,inactive
same,Potency,Tov112D,inactive
same,"activity, negative = cell killing",[1]; [3],-15%
same,Potency,[1]; tumour line A,2 µM (active)
same,Potency,astro,31.6 µM (active)
COC(=O)[C@@H](N)Cc1ccc(O)c(O)c1,Potency,MCC-26,inactive
same,Potency,UISO,inactive
same,Potency,C33A,inactive
same,Potency,CAOV3,inactive
same,Potency,CASKI,inactive
same,Potency,Es-2,inactive
same,Potency,HeLa,inactive
same,Potency,Hek293T,inactive
same,Potency,JEG-3,inactive
same,Potency,OV90,inactive
same,Potency,PA-1,inactive
same,Potency,SKOV3,inactive
same,Potency,Tov-21-G,inactive
same,Potency,Tov112D,inactive
CNCCCN1c2ccccc2CCc2ccccc21,Potency,MCC-26,inactive
same,Potency,C33A,inactive
same,Potency,Es-2,inactive
same,Potency,HeLa,inactive
same,Potency,Hek293T,inactive
same,Potency,JEG-3,inactive
same,Potency,PA-1,inactive
same,Potency,Tov-21-G,inactive
same,"activity, negative = cell killing",[1]; [4],14.5%
same,Potency,[1]; tumour line A,8.91 µM (active)
O=C1NCN(c2ccccc2)C12CCN(CCCC(c1ccc(F)cc1)c1ccc(F)cc1)CC2,Potency,MKL-2,23.7 µM (active)
same,Potency,CAOV3,31.6 µM (active)
same,Potency,Es-2,31.6 µM (active)
same,Potency,JEG-3,31.6 µM (active)
same,Potency,OV90,20 µM (active)
same,Potency,Tov-21-G,inactive
CCC(=O)c1ccc2c(c1)N(CCCN(C)C)c1ccccc1S2,Potency,MCC-26,inactive
same,Potency,C33A,inactive
same,Potency,CASKI,inactive
same,Potency,Es-2,inactive
same,Potency,HeLa,inactive
same,Potency,Hek293T,inactive
same,Potency,JEG-3,inactive
same,Potency,PA-1,inactive
same,Potency,Tov-21-G,inactive
same,Potency,Tov112D,inactive
CC(C)(C)c1ccc(C(=O)CCCN2CCC(OC(c3ccccc3)c3ccccc3)CC2)cc1,Potency,MKL-2,7.5 µM (active)
same,Potency,WaGa,15 µM (active)
same,Potency,C33A,inactive
same,Potency,CAOV3,28.2 µM (active)
same,Potency,CASKI,inactive
same,Potency,Es-2,inactive
same,Potency,JEG-3,inactive
same,Potency,Tov-21-G,inactive
same,Potency,Tov112D,inactive
same,"activity, negative = cell killing",[1]; [3],-18.9%
same,Potency,[1]; tumour line A,2.51 µM (active)
same,Potency,[1]; tumour line B,25.1 µM (active)
same,Potency,[1]; tumour line D,5.01 µM (active)
Nc1ncn([C@@H]2O[C@H](CO)[C@@H](O)[C@H]2O)c(=O)n1,Potency,UISO,9.44 µM (active)
same,Potency,WaGa,16.8 µM (active)
same,Potency,Es-2,3.98 µM (active)
same,Potency,JEG-3,10 µM (active)
same,Potency,OV90,inactive
same,Potency,PA-1,10 µM (active)
same,Potency,Tov-21-G,12.6 µM (active)
